PubChem BioAssay AID1220 (Sanford-Burnham Center for Chemical Genomics, 2008)
In all, about 190,000 compounds went through this assay and about 1,300 (0.68%) were called active. No stated cut-off is given here; in the data, active means inhibition above about 50%; inactive means the rest. What follows is part of a selection rich in actives, with near analogues and random picks from the rest.

Target: Mannose-6-phosphate isomerase (Homo sapiens) (UniProt P34949)
Assay: MPI inhibition at elevated mannose 6-phosphate – biochemical, fluorescence intensity, high mannose 6-phosphate, primary screen (AID 1220)
Settings: recombinant PMI enzyme, coupled fluorescence intensity; at 20 µM; hits give high values

Mannose-6-phosphate isomerase (Homo sapiens), sequence (P34949 whole entry, looked up): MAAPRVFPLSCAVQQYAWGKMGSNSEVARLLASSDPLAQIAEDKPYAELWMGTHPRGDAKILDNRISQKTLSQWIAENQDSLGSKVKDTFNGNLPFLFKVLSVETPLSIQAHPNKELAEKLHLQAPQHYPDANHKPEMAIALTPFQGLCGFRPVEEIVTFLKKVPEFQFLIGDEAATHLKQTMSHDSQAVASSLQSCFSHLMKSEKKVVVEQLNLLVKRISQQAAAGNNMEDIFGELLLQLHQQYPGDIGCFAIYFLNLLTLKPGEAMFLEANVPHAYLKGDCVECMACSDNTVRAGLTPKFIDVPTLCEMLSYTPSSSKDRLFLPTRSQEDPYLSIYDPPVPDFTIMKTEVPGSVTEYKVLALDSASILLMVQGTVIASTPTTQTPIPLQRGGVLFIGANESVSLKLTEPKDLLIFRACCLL

Row | SMILES | inhibition
1 | Cc1cc2c(nn1)CCC/C2=N\O | 4% (inactive)
2 | Fc1ccc(NC(=S)N2CCn3cccc3C2c2cccnc2)cc1 (configuration not stated) | 1% (inactive)
3 | COc1cc(-c2ccc(NC(=O)CN3CCC(C)CC3)c(OC)c2)ccc1NC(=O)CN1CCC(C)CC1 | 21% (inactive)
4 | O=C(CSc1ccc(-c2ccc(F)cc2)nn1)N1CCCc2ccccc21 | 13.5% (inactive)
5 | CON1C(=O)C(=O)N(OC)C(C)(C)C1(C)C | 44.6% (inactive)
6 | CCN1CCc2c(C#N)c(N3CCOCC3)nc(NCc3ccccc3)c2C1 | 19.3% (inactive)
7 | Oc1c(Cl)cccc1C=Nc1cc(C(F)(F)F)ccc1N1CCCC1 | 7.1% (inactive)
8 | CCOC(=O)C1=C(C)N(C)C(=O)NC1c1c(C)nn(-c2ccccc2)c1C (configuration not stated) | 1.3% (inactive)
9 | COc1cc(=O)n(C)c2cc(N(C)C)ccc12 | 6.9% (inactive)
10 | O=[N+]([O-])c1cc(C(F)(F)F)ccc1NCCOc1ccccc1 | 9% (inactive)
11 | C=CCOC(=O)C1=C[C@@H](c2ccc3c(c2)OCO3)C[C@@H](OCc2ccc(CO)cc2)O1 | 20% (inactive)
12 | Cc1ccc(/C=C/C(=O)N2CCCN(C(=O)/C=C/c3ccc(C)cc3)CC2)cc1 | 2.5% (inactive)
13 | Cc1ccc(CN2CCCC(CO)(Cc3ccccc3C)C2)s1 (configuration not stated) | 13% (inactive)
14 | COCc1nnc(NC(=O)c2ccccc2[N+](=O)[O-])s1 | -1.2% (inactive)
15 | CC1(C)CC(=O)C(C=Nc2ccc3c(c2)OCO3)=C(O)C1 | 14.2% (inactive)
16 | O=C(NCC1CCCCC1)C1CCCN(C(=O)NC2CCCCC2)C1 (configuration not stated) | -1.6% (inactive)
17 | CCCN1CCCc2ccccc21 | -58.9% (inactive)
18 | C=CCNc1nc(N2CCOCC2)c(C#N)c2c1CN(C)CC2 | 37.3% (inactive)
19 | CCOC(=O)C1CCCN(C(=S)NC2CCCCC2)C1 (configuration not stated) | 2.4% (inactive)
20 | CN1C(=S)SC(N(O)C(=O)Nc2ccccc2)C1(C)C (configuration not stated) | 10.2% (inactive)
21 | Cc1ccccc1NC(=O)c1c2c(nc3ccccc13)CCC2 | -4.6% (inactive)
22 | O=C(Nc1cccc2ccccc12)N1CCN(c2ncccn2)CC1 | 68.9% (active)

Row | SMILES | inhibition
23 | COC(=O)C1=C(C(=O)OC)SC(=C2C(=S)C(C)(C)N(C(=O)CC(C)C)c3ccccc32)S1 | 33% (inactive)
24 | Cc1c(/C=N/Nc2ccc(F)cc2)c(O)n(C)c(=O)c1C#N | -7% (inactive)
25 | CSc1cccc(NC(=O)C2CCN(S(C)(=O)=O)CC2)c1 | 5.6% (inactive)
26 | CC1(C)CC(=O)C2=C(C1)Nc1cc(C(=O)c3ccccc3)ccc1NC2c1ccccn1 (configuration not stated) | -4.3% (inactive)
27 | COc1ccc(C(=O)Cn2c(Br)nc3c2c(=O)n(C)c(=O)n3C)cc1 | -3% (inactive)
28 | Cc1nn(C)cc1C1C(C#N)=C(N)N(c2cccnc2)C2=C1C(=O)CCC2 (configuration not stated) | 28.3% (inactive)
29 | Cc1cc(NC(=O)c2ccco2)ncc1NC(=O)CCc1ccccc1 | 34.9% (inactive)
30 | CC(C)C(=O)NC(c1ccco1)c1c(O)ccc2ccccc12 (configuration not stated) | 56.9% (active)
31 | CCOC(=O)N1CCN(C(=O)CSCc2ccc(Br)cc2)CC1 | 1.1% (inactive)
32 | C=CCOc1cc(OC)c(OC)c(OC)c1 | 54.8% (active)
33 | Cc1onc(-c2c(F)cccc2Cl)c1C(=O)NCCO | -4% (inactive)
34 | CCOC(=O)C1Sc2ccccc2NC1=O (configuration not stated) | 36.5% (inactive)
35 | CC(=O)OCCNc1cc(N2CCN(C)CC2)c2noc3c2c1C(=O)c1ccccc1-3 | 50.5% (active)
36 | O=C(COC(=O)c1c2ccccc2cc2ccccc12)Nc1ncc(C(F)(F)F)cc1Cl | 2.9% (inactive)
37 | COC(=O)N/N=C/c1cc(Br)ccc1O | 13.6% (inactive)
38 | CCOC(=O)c1ccc(NC2=CC(=O)C(=O)c3ccccc32)cc1 | 57.3% (active)
39 | CCNC(=S)Nc1cc(OCC)c(NC(=O)c2ccco2)cc1OCC | 52.8% (active)
40 | COc1ccc(C2C(C#N)=C(N)N(c3ncn[nH]3)C3=C2C(=O)CCC3)cc1 (configuration not stated) | 43.2% (inactive)
41 | CC(C)C[C@H](NC(=O)c1nc[nH]c1C(=O)NC(c1ccccc1)c1ccccc1)C(=O)OCc1ccccc1 | 15% (inactive)
42 | CC(=O)Nc1ccc(NC(=O)Cn2c(=O)n(-c3ccc(F)cc3)c(=O)c3oc4ccccc4c32)cc1 | -9.8% (inactive)
43 | C/C(CC(=O)N1CCN(C=O)CC1)=N\NC(=O)c1ccc(Cl)cc1 | 3.6% (inactive)
44 | CC/C(CC(=O)C(F)(F)F)=N\NC(=O)/C(C#N)=C/N(C)C | -0.8% (inactive)

Row | SMILES | inhibition
45 | O=[N+]([O-])c1ccccc1S(=O)(=O)N1CCN(Cc2ccc3c(c2)OCO3)CC1 | -3.6% (inactive)
46 | O=S(=O)(Nc1cc(Sc2cccc3cccnc23)c(O)c2ccccc12)c1ccccc1 | 63.7% (active)
47 | CC(C)(C=O)C1=CC(=O)c2ccccc2C1=O | 12.2% (inactive)
48 | O=C1N/C(=C\c2ccccc2)C(O)=C1C=NCc1ccccc1 | -1.9% (inactive)
49 | O=C(/C=C\c1ccco1)Oc1cccc2cccnc12 | 34.3% (inactive)
50 | CCOC(=O)c1c(-c2ccccc2)csc1NC(=S)NC | 14.4% (inactive)
51 | COc1cc2c(=O)c(-c3ccc(O)cc3)coc2cc1OC1OC(CO)C(O)C(O)C1O (configuration not stated) | 12.9% (inactive)
52 | O=C(Nc1ccccc1Br)c1c(F)cccc1Cl | -8.7% (inactive)
53 | CN1CCN(S(=O)(=O)c2ccc3c(c2)OCCO3)CC1 | -4.9% (inactive)
54 | Cc1cc(N2CCN(C)CC2)nc2ccc(NC(=S)N3CCCCC3)cc12 | 53.5% (active)
55 | CC(C)/C=C1\CCCCC1N(C)C(=O)NC(C)C (configuration not stated) | 2.9% (inactive)
56 | O/C(=C\c1ccc2ccccc2n1)c1ccc(O)cc1O | -10.3% (inactive)
57 | Cc1cccc(N2CCN(C(=O)c3ccccn3)CC2C)c1 (configuration not stated) | 9.3% (inactive)
58 | O=C(NC1C=CS(=O)(=O)C1)c1ccccc1 (configuration not stated) | 5.8% (inactive)
59 | S=C(NCCN1CCOCC1)N/N=C/c1ccccc1 | 3.7% (inactive)
60 | CCCCCC(=O)N/N=C/c1ccccc1[N+](=O)[O-] | -6.7% (inactive)
61 | CCOC(=O)c1c(N/N=C/c2ccncc2)n[nH]c1C | -0.3% (inactive)
62 | COc1cc(OC)c2c(O)c3c(c(-c4c5c(c(O)c6c(OC)cc(OC)cc46)CO[C@@H](C)[C@H]5O)c2c1)[C@H](O)[C@H](C)OC3 | 54.8% (active)
63 | CCC(=O)Nc1cc(-c2nn3c(C)nnc3s2)ccc1C | 1.7% (inactive)
64 | COc1cccc(C=Nc2cc(C)cc(C)c2)c1O | 17.1% (inactive)
65 | COc1ccc(CNC(=O)CSc2nnc3c(Cl)cc(C(F)(F)F)cn23)cc1OC | 12.9% (inactive)
66 | Cc1ccnc(NS(=O)(=O)c2ccc(NC(=O)C3COc4ccccc4O3)cc2)n1 (configuration not stated) | -9.4% (inactive)

Row | SMILES | inhibition
67 | CCOC(=O)c1c2ccc(OCC(=O)N/N=C/c3ccccc3C(F)(F)F)cc2n2ccccc12 | 64.2% (active)
68 | CC1OC(Nc2cccc3ccccc23)C(O)C(O)C1O (configuration not stated) | 60.5% (active)
69 | COc1ccccc1NC1=C(N2CCCCC2)C(=O)c2ccccc2C1=O | 2.6% (inactive)
70 | CC(=O)n1cc([C@@H]2C=C(C(=O)NCc3ccccc3)O[C@H](OCCCCO)C2)c2ccccc21 | 50.3% (active)
71 | COc1ccc2c(c1)CC/C(=C/c1ccncc1)C2=O | 11.5% (inactive)
72 | Cc1ccc(/C=C2/C(=O)N(c3ccccc3)C(=S)N2C)o1 | 52.2% (active)
73 | Cc1nc(-c2ccccc2)ccc1C(=O)O | 0.4% (inactive)
74 | COc1ccccc1NC(=O)c1ccccc1S(=O)(=O)c1ccccc1[N+](=O)[O-] | 12.3% (inactive)
75 | CCCCN=C1C([N+](=O)[O-])=CC=C2C1=NC1(CCCCC1)N2O | 53% (active)
76 | Cc1[nH]n(-c2ccccc2)c(=O)c1/C=N/NC(=O)COc1ccccc1[N+](=O)[O-] | 58.1% (active)
77 | C/C(=N\NC(=O)CNc1cccc(C)c1)c1ccc(Br)s1 | 14.6% (inactive)
78 | O=C1c2cccc3cccc(c23)C(=O)N1Cc1ccco1 | -4.4% (inactive)
79 | COc1cc(/C=N/NC(N)=O)ccc1OC(=O)c1ccco1 | 3.7% (inactive)
80 | COc1ccc(/C=N/Nc2cc(N3CCCC3)nc(N3CCCC3)n2)cc1 | 49% (inactive)
81 | N#CC1=C(N)N(c2ccccc2)C2=C(C(=O)CCC2)C1c1ccccc1 (configuration not stated) | 51.2% (active)
82 | CCC(=O)N1CCN(c2ccccc2NC(=O)Cc2ccccc2)CC1 | 3.5% (inactive)
83 | Cc1ccc(C(=O)NCC(=O)OC(C)C(=O)NCCC2=CCCCC2)cc1C (configuration not stated) | 4.6% (inactive)
84 | CCOC(=O)c1c(C)n(C)c2ccc(O)c(CN3CCCCC3)c12 | 8.7% (inactive)
85 | O=[N+]([O-])c1cccc(/C=N/NC2=NCCCCC2)c1 | -4.3% (inactive)
86 | COc1cc(/C=C(/C#N)c2nc3ccccc3c(=O)[nH]2)ccc1O | 13.6% (inactive)
87 | CCCn1c(=O)c2c(nc(Br)n2CCC)n(C)c1=O | -0.3% (inactive)
88 | CSc1nsc(/C=C/Nc2ccc(C)c(C)c2)c1C#N | 40.1% (inactive)

Row | SMILES | inhibition
89 | CCCC(=O)NC1=C(C#N)C2(CCCCC2)Cc2ccccc21 | -7.8% (inactive)
90 | O=C(Cn1c2c(sc1=O)C1c3ccccc3OCC1CS2)Nc1ccc(Cl)cc1 (configuration not stated) | 8.7% (inactive)
91 | Clc1cccc(-c2ccc(C=Nc3ccc(N4CCOCC4)cc3)o2)c1Cl | 63.9% (active)
92 | CCN(CC)c1ccc(/C=N/N(c2ccccc2)c2ccccc2)c(O)c1 | 30% (inactive)
93 | CCOC(=O)N1CCC(N(CCN(C)C)C(=S)Nc2cccc(Cl)c2)CC1 | 10.6% (inactive)
94 | O=C(c1ccc(Cl)cc1Cl)N1CCC(c2nc3c(nnn3Cc3ccco3)c(=O)[nH]2)CC1 | 14.6% (inactive)
95 | CCOc1cc(N2CCOCC2)c(OCC)cc1NC(=O)CSc1n[nH]c(N)n1 | 37.1% (inactive)
96 | COC(=O)c1cccc(NC(=S)N2CCCCC2)c1 | -3.2% (inactive)
97 | O=C(NCC(=O)N1CCN(S(=O)(=O)c2cccs2)CC1)c1ccc(Cl)cc1 | 5.3% (inactive)
98 | COc1cc(C2NC(=O)NC(O)(C(F)(F)F)C2C(=O)c2ccc(Cl)cc2)ccc1O (configuration not stated) | 2.5% (inactive)
99 | CSCCC(NS(=O)(=O)/C=C/c1ccccc1)C(=O)O (configuration not stated) | -6.2% (inactive)
100 | NC(=S)Nc1ccc2c(c1)OCO2 | 1.7% (inactive)
101 | CN(C)Cc1c(O)ccc2c3c(c(=O)oc12)CCCCC3 | -2.7% (inactive)
102 | CC(=O)Nc1cccc(NC(=S)Nc2ccc(F)cc2F)c1 | 55.8% (active)
103 | N#CC1=C(N)OC2=C(CN(Cc3ccccc3)C/C2=C\c2cccnc2)C1c1cccnc1 (configuration not stated) | 11.3% (inactive)
104 | COc1cc(N2CCCC2)c(OC)cc1/C=C1/NC(=S)NC1=O | 27.9% (inactive)
105 | NC(Cc1c[nH]c2ccccc12)C(=O)NCc1ccco1 (configuration not stated) | 55.4% (active)
106 | Cc1cc(N)ccc1N1CCCC1 | 25.9% (inactive)
107 | CC(=O)c1c(C)oc2c1C(=O)c1ccccc1C2=O | -9.9% (inactive)
